The structures appear in SMILES notation. About 1,800 (2.5%) of roughly 71,000 compounds were called active. Another 26% or so got no clear call; they are omitted. The sample as a whole holds a higher share of actives than the screen did. Unmarked numbers belong to inactive results. Calls follow the shape of the dose curve; as a rule, active = well fitted activation curve with a large enough effect in the signal ratio, with a control signal flat (not every such curve was filed as active); inconclusive = small, poorly fitted or top-dose-only effect, or effect the other way, or a change in a side signal; inactive = flat fitted curve, though single readings scatter; the % refers to the signal ratio.
Potency is read from the fitted curve at half-maximal effect.

This experiment in a line: Cell signaling CRE-BLA (Fsk stim). As to activity change, negative = inhibition: % of control where 0% means no effect. Conditions: CHO CRE-bla reporter (cAMP response element driving beta-lactamase), forskolin EC10, beta-lactamase ratio; series mostly up to 38.2 µM; activity change, negative = inhibition: at the top concentration. In short, it runs like this: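 qHTS titration format; CRE-bla CHO reporter; stimulus EC10 NKH 477, a water-soluble forskolin. Read: CCF4 460/530 nm ratio. Potency expressed as AC50 for activators or inhibitors.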
Take `O=S(N1CCCCCC1)C12CC3CC(CC(C3)C1)C2` (centres undefined): the “activity change, negative = inhibition” value is 6.48%. Consider `CCCc1nc2ccccc2c(C(=O)OCc2nnc(-c3cc(OC)c(OC)c(OC)c3)o2)c1CC`, for which the Potency is 0.501 µM (active).

`Cc1ccc(NC(=O)CSc2nnc(-c3cnccn3)n2Cc2ccco2)cc1C`: the “activity change, negative = inhibition” value is 12.3%. Turning to `O=S(=O)(NCC1CCCO1)c1ccc2ccccc2c1` (centres undefined), the “activity change, negative = inhibition” value is 0.294%. Take `Cc1occc1C(=O)N1CCCc2ccccc21`: the “activity change, negative = inhibition” value was 0.434%. The same measure, in the same setting: to `Cn1cc(S(=O)(=O)N2CCC(Cc3ccccc3)CC2)c(=O)n(C)c1=O` belongs -3.51%. On to `COc1ccccc1-c1nnc(SCC(=O)Nc2cc(C)on2)o1`, for which the “activity change, negative = inhibition” value was -0.278%.

As to `O=C(CN1CCN(C2CCCCC2)CC1)Nc1ccccc1N1CCCCC1`, the “activity change, negative = inhibition” value is -15.5%. `CCOC(=O)Nc1ccccc1N1C(=O)c2ccccc2C1=O`: the “activity change, negative = inhibition” value is 4.56%. On the same count and under the same terms, as for `CCOc1ccc(C(=O)Nc2cc(OC)ccc2OC)cc1`, the figure is 8.36%. Consider `Nc1nnc(C2CCCC2)s1`, for which the “activity change, negative = inhibition” value was 3.27%. Regarding `O=C(C(Cc1ccccc1)n1cccc1)N1CCN(C2CCCCC2)CC1` (centres undefined), the “activity change, negative = inhibition” value is -11.6%. Consider `CCNc1ncc2ncc(=O)n(Cc3cccc(OC)c3)c2n1`, for which the “activity change, negative = inhibition” value was -14.8%. Regarding `COC(=O)[C@@]1(Cc2ccc(F)cc2)[C@H]2c3cc(C(=O)N4CCCC4)n(C[C@H](O)CO)c3C[C@H]2CN1C(=O)c1ccccc1`, the “activity change, negative = inhibition” value was -11.3%. On to `CC(=O)c1ccc(Oc2cc(C)nc(-n3nc(C)cc3C)n2)cc1`, for which the Potency is 7.94 µM (active). On to `O=C1c2ccccc2-c2ncnc3c(N4CCOCC4)cc(N4CCOCC4)c1c23`, for which the Potency was 2.51 µM (active). With `COCCOC(=O)C1=C(C)NC(=O)CC1c1cc2c(cc1Br)OCO2` (centres undefined), the “activity change, negative = inhibition” value was 4.43%. For `CC(=O)NC(C)(C)C1CC=C(C)/C(=N\O)C1` (centres undefined), the “activity change, negative = inhibition” value was -6.01%. As to `O=C(CCC(=O)OCC(F)(F)C(F)F)NCc1ccccc1`, the “activity change, negative = inhibition” value was -0.132%. Regarding `O=C(Nc1ccccc1N1CCN(C(=O)c2ccccc2)CC1)c1ccc2c(c1)OCO2`, the “activity change, negative = inhibition” value was -2.12%. Same read-out and setting: as for `O=C(Nc1ccccc1)N[C@H]1C[C@H](C(=O)O)Nc2cc(Cl)cc(Cl)c21`, the figure is -9.62%. As to `CCn1c(SCC(=O)Nc2nccs2)nnc1-c1ccncc1`, the “activity change, negative = inhibition” value is -3.82%.

Take `CCOC(=O)CNC(=O)c1nn(-c2cccc(OC)c2)c(=O)c2ccccc12`: the “activity change, negative = inhibition” value was 14.6%.

As for `COc1ccc(C(=O)n2nc(-c3ccc(Cl)cc3)nc2N)cc1OC`, the Potency is 2 µM (active). In the case of `O=C(O)CC(C(=O)O)C(CC(=O)O)C(=O)O` (centres undefined), the “activity change, negative = inhibition” value was -8.47%.

`COc1cccc(C(=O)Nc2c3c(nn2-c2cccc(C)c2C)CS(=O)(=O)C3)c1OC`: the Potency is 7.94 µM (active). Regarding `CC(C)CC1(C(=O)NCc2ccccn2)C=CCN1C(=O)c1ccccc1` (centres undefined), the “activity change, negative = inhibition” value is 0.31%. Still for that read-out and setting: as for `O=C1C(C=NCC2CCCO2)=C(O)c2ccccc21` (centres undefined), the figure is 12.5% [at 7.6 µM]; as for `COc1ccc(CNc2ncncc2-c2ccccc2C)c(OC)c1`, 4.23%; as for `COC(CCN(C)C)(c1ccccc1)c1ccccc1`, -22.8% [at 7.6 µM].

For the compound `COC(=O)c1ccc(CSc2nc3ccccc3c(=O)n2-c2cccc(OC)c2)o1`, the Potency is 5.01 µM (active). For the compound `CCCC(NS(=O)(=O)c1ccc(OC)cc1)C(=O)O` (centres undefined), the “activity change, negative = inhibition” value is 1.91%. Consider `COc1cc(Cl)c(C)cc1NC(=O)CSc1nnc(-c2cccnc2)n1Cc1ccco1`, for which the “activity change, negative = inhibition” value was -6.01%. Still for that read-out and setting: as for `CCCCn1c(CCCNC(=O)CC)nc2ccccc21`, the figure is -6.76%; as for `COc1ccc(O)c(C=Nc2cc(C)on2)c1`, -1.66%. `Cc1ccccc1NC(=O)CNc1ccccc1N1CCCCC1`: the “activity change, negative = inhibition” value was -7.03%. As for `CC1CCCC(N2CCN(C(=O)c3ccc(F)cc3)CC2)C1` (centres undefined), the “activity change, negative = inhibition” value is 0.17%. `CCc1cccc(C)c1NC(=O)CSc1nnc(-c2ccco2)n1N`: the “activity change, negative = inhibition” value is -6.03%.

As for `CCOC(=O)c1cnc2sccn2c1=O`, the “activity change, negative = inhibition” value was -5.25%. On to `CC(=O)NC(C)c1nc2ccccc2n1Cc1ccccc1F` (centres undefined), for which the “activity change, negative = inhibition” value was -9.33%. On the same count and under the same terms, as for `CNC(=O)C1(C)C=CC2(CCCCC2)N1C(C)=O` (centres undefined), the figure is -8.81%; as for `COC(=O)c1ccc(OC(=O)c2nn(C)cc2Cl)c(OC)c1`, -4.06%. For the compound `CCOC(=O)NCc1ccc2c(c1)OCO2`, the “activity change, negative = inhibition” value is -2.53%.

As to `CCOc1ccc(Cn2c(SCCCCC#N)nc3c2c(=O)n(C)c(=O)n3C)cc1OCC`, the Potency is 10 µM (active). On to `CCOc1cccc(-c2nnc3sc(COc4ccc(OC)cc4)nn23)c1`, for which the “activity change, negative = inhibition” value was 26.2%. With `CCn1c(COc2ccc(OC)cc2)nnc1SCC(=O)Nc1cc(OC)ccc1OC`, the “activity change, negative = inhibition” value was -2.91%. Regarding `COc1ccc(OC)c(NC(=O)Cn2c(=O)oc3ccccc32)c1`, the “activity change, negative = inhibition” value is 3.37%.

In the case of `C/C(=C\C(=O)c1cccnc1)Nc1ccc(C)c(C)c1`, the “activity change, negative = inhibition” value is 13.6%.

With `Cc1ccc(N2C(=O)CC(NCc3ccc4c(c3)OCO4)C2=O)cc1Cl` (centres undefined), the “activity change, negative = inhibition” value was -2.37%. Turning to `O=C(Nc1ccccc1N1CCN(c2ccccc2)CC1)c1cccc(F)c1`, the “activity change, negative = inhibition” value is 17.9%. Same read-out and setting: to `O=C(CC1CCCCC1)Nc1c2c(nn1-c1ccc(F)cc1)CS(=O)(=O)C2` belongs -0.0676%.

`CCOC(=O)C1CCN(C(=O)Nc2ccc(Cl)cc2)CC1`: the “activity change, negative = inhibition” value is -3.28%. `O=C(C1CCN(CC2CCCCC2)CC1)N1CCCC1`: the “activity change, negative = inhibition” value was -0.979%. With `Cc1ccc(CCn2c3c(c4ccccc42)CN(C)CC3)cn1`, the “activity change, negative = inhibition” value was -5.13%. On to `CC1CCc2sc3nc(N4CCN(CCO)CC4)n4ncnc4c3c2C1` (centres undefined), for which the Potency is 5.01 µM (active). `CCOC(=O)c1oc2ccccc2c1NC(=O)c1cccs1`: the Potency is 3.98 µM (active). With `CCC[C@@H]1C[C@@]1(CCC)[C@@H](NC(=O)c1ccccc1)c1ccc(C(=O)OC)cc1`, the “activity change, negative = inhibition” value was 5.13%.

Regarding `COc1cccc(Cn2c(=O)c(CCc3ccccc3)nc3cnc(N(C)C)nc32)c1`, the Potency is 6.31 µM (active). Take `CCOC(=O)c1cc2n(c1C)-c1ccccc1C2=O`: the Potency was 15.8 µM (active).

The values are drawn from PubChem BioAssay AID662 (National Center for Advancing Translational Sciences (NCATS), 2007).
